# Screening data as filed in PubChem BioAssay.
# Hits are enriched below; roughly 1.1% of the tested compounds scored in any of these assays.
# HTR5A ag ctr: HTR5A agonists in luminescence cell assay, primary screen, counter-screen for OPRM1-OPRD1 heterodimer agonist project, full-deck HTS. 5-hydroxytryptamine receptor 5A (Homo sapiens), P47898. cell-based. activation, % at 9.3 µM. 0.61% of 340,000 active; in the data active means activation mostly above about 9.5%, no sharp cut-off; inactive means mostly below about 7.6%
# OPRM1-OPRD1 inv: inverse agonists of MOR-DOR heterodimerization, primary screen, cell-based, luminescence; Mu-type opioid receptor (Homo sapiens) + Delta-type opioid receptor (Homo sapiens), …; cell-based MOR-DOR heterodimer luminescence, inverse agonism; inhibition, % at 9.3 µM; 0.21% of 340,000 active; in the data active means inhibition above about 22%, passing the limit was not always enough
# Target sequence (P35372 whole entry, looked up): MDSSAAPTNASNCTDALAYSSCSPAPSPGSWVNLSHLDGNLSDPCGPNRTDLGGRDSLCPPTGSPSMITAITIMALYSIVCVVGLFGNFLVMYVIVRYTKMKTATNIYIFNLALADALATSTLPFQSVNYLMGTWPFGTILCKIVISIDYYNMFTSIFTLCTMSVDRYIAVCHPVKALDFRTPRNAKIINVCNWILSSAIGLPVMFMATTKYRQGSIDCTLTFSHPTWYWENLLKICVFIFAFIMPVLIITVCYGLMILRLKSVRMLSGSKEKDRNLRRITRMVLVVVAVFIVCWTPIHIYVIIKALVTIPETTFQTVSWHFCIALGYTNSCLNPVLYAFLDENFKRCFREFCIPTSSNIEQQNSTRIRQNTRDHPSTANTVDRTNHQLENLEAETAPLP
# Target sequence (P41143 whole entry, looked up): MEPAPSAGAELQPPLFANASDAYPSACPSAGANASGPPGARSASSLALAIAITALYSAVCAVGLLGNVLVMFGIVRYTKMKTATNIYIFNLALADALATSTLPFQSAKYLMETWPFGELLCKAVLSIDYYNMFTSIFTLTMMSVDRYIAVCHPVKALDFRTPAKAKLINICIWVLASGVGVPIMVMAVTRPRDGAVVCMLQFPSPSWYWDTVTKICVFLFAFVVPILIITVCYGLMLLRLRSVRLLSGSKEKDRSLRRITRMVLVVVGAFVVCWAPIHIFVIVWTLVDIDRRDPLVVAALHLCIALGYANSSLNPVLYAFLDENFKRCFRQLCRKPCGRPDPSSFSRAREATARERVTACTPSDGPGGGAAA
# MOR-DOR ag: agonists of OPRM1-OPRD1 heterodimerization, primary screen, cell-based, luminescence. Mu-type opioid receptor (Homo sapiens) + Delta-type opioid receptor (Homo sapiens), …. cells. activation, % at 9.3 µM. 0.3% of 340,000 active. AID 504326, 2011; in the data active means activation above about 18%
# HTR5A inv ag: HTR5A inverse agonists in luminescence cell assay, primary screen, counter-screen for OPRM1-OPRD1 heterodimer inverse agonist project, full-deck HTS; HTR5A cell line, inverse agonism; 0.083% of 340,000 active; AID 504634, 2011; inhibition, % at 9.3 µM; 5-hydroxytryptamine receptor 5A (Homo sapiens), P47898; in the data active means inhibition mostly above about 23%, no sharp cut-off; inactive means mostly below about 18%
# Hits are given with their value; 0 = inactive.
SMILES,HTR5A ag ctr,OPRM1-OPRD1 inv,MOR-DOR ag,HTR5A inv ag
CCN(CC)CCNC(=O)c1ccc(NC(=O)c2cc(S(=O)(=O)N3CCCCC3)ccc2C)cc1,12,0,0,0
CCc1noc(C)c1C(=O)OCC(=O)Nc1ccc2c(c1)OCO2,0,0,0,0
COc1ccc(N(C(=O)c2ccco2)C(C(=O)NC2CCCCC2)c2cccs2)cc1OC (configuration not stated),0,0,0,0
O=C(O)COCC(=O)Nc1ccc(-n2cnnn2)cc1,10.9,0,0,0
Cc1nn(-c2ccccc2)c(Cl)c1CN(C(=O)CCl)c1cccc2ccccc12,39.8,0,52.4,0
CCOC(=O)C1C(c2ccc(O)c(OCC)c2)NC(=S)NC1(O)C(F)(F)F (configuration not stated),0,0,0,0
CC(C)Cn1c(N)c(C(=O)NCC2CCCO2)c2nc3ccccc3nc21 (configuration not stated),0,44,0,0
C1CCC(c2nn3c(-c4n[nH]c5c4CCC5)nnc3s2)CC1,0,0,0,0
CC(=O)n1cc([C@@H]2C=C(C(=O)N3CCN(Cc4ccccc4)CC3)O[C@H](OCc3ccc(CO)cc3)C2)c2ccccc21,0,0,0,0
Cc1ccc(C(=O)Nc2cc(Cl)ccc2N2CCCCC2)s1,0,0,0,0
Cc1ccc(N(CC(=O)NCC2CCCO2)S(=O)(=O)c2ccccc2)c(C)c1 (configuration not stated),14,0,0,0
O=C1C=CC(=O)c2c(O)c(N3CCN(CCO)CC3)c(Cl)c(O)c21,0,0,21,0
C=CCC1CCC/C(=N\NS(=O)(=O)c2ccc(C)cc2)C1 (configuration not stated),13.4,0,0,0
C[C@]1(CO)CCC[C@@]2(C)C1CC[C@@H](CO)[C@@H]2CCc1ccoc1 (some centres not stated),9.8,0,0,0
O=C(NCCc1c[nH]c2ccccc12)C(F)(F)F,14,0,0,0
COc1ccc(NC(=O)c2ccc(F)cc2)cc1S(=O)(=O)Nc1cc(C)ccc1Br,12,0,0,0
Cc1ccc(C(=O)O)cc1NC(=S)NC(=O)c1ccc(-c2ccc(Cl)cc2)o1,12.5,0,0,0
Cc1c(Cl)cccc1NC(=S)NCCCN(C)C,0,0,0,0
Cn1c(SCC(=O)c2ccccc2)nnc1C1CC1,0,0,0,0
CC(=O)Oc1ccc(/C(C)=N/N2CCN(Cc3ccc(C)cc3)CC2)cc1,9.8,0,0,0
CNc1ccc(C(=O)OCC(=O)NC(=O)NC2CCCC2)cc1[N+](=O)[O-],0,0,0,0
Cc1cccc(NC(=S)N2CCOCC2)c1C,11.3,0,0,0
Cc1[nH]n2c(=O)c3c(nc2c1-c1ccc(Cl)cc1)CCC3,19.8,0,0,0
CCN(CC)S(=O)(=O)c1ccc2[nH]c(=O)[nH]c2c1,9.5,0,0,0
O=C(c1cc(=O)[nH]c2ccccc12)N1CCN(c2ccc([N+](=O)[O-])cc2)CC1,0,0,0,0
SMILES,HTR5A ag ctr,OPRM1-OPRD1 inv,MOR-DOR ag,HTR5A inv ag
Cn1cccc1/C=C(/C#N)C(N)=S,0,37,0,0
CCOC(=O)c1nnn(-c2nonc2N)c1COc1ccc(F)cc1,0,0,0,0
COc1cccc(CNCCc2c[nH]c3ccccc23)c1OCc1ccc(F)cc1,0,0,0,0
Cc1cccc(-n2ncc3c2CCCC3NC(=O)CC(F)(F)F)c1C (configuration not stated),0,0,0,0
O=C(c1cccc(Cl)c1)N(Cc1cccs1)C1CCS(=O)(=O)C1 (configuration not stated),0,0,0,0
CCOc1ccccc1NS(=O)(=O)c1ccc(OC)c(OC)c1,0,0,0,0
CCOC(=O)c1c(C)sc2c1N(C(=O)CCl)c1cc(Cl)ccc1S2,18.9,0,35.6,0
CC(C)NC(=S)N/N=C1\CCCc2ccccc21,11,0,0,0
COc1ccc(N2CCN(C(=O)c3ccncc3)CC2)cc1,0,0,0,0
O=C(C#Cc1ccccc1)Nc1ccc(F)cc1,9.0,0,0,0
Cc1nn(Cc2ccccc2Cl)c2sc(C(=O)Nc3nccs3)cc12,0,0,0,0
Cc1[nH]c2ccccc2c1/C=N/Nc1nc(Nc2ccc(F)cc2)nc(N2CCOCC2)n1,0,0,0,0
CCOc1cccc(/C=C/c2ccc3cccc(O)c3n2)c1O,0,0,0,0
CCN1CCCC1CNS(=O)(=O)c1ccc(Cl)c(C(F)(F)F)c1 (configuration not stated),13,0,0,0
CNC(=S)NNC(=O)CCn1nc(C)c(Br)c1C,0,0,0,0
CCOc1ccccc1N1CCN(C(=O)NC2CCCCC2)CC1,0,0,0,0
Cc1ccc2c(c1)C(CCN)C(=O)N2Cc1ccccc1 (configuration not stated),0,65,0,57
CCn1c(=O)c([N+](=O)[O-])c(NCCN(C)C)c2ccccc21,0,0,0,0
CCO[C@H]1OC(C(=O)NCc2ccccc2)=C[C@@H](c2ccc(Br)cc2)[C@@H]1CCCO,0,0,0,0
Oc1c(C(c2cccs2)N2CCOCC2)sc2ncnn12 (configuration not stated),0,0,0,0
Cc1c(C(=O)Oc2cc(N)n(S(C)(=O)=O)n2)cccc1[N+](=O)[O-],0,0,0,0
Cc1ccc(Sc2c([N+](=O)[O-])c(=O)n(C)c3ccccc23)cc1,0,0,0,0
CCOc1ccc(NC(=O)C2CCN(S(=O)(=O)c3ccc4c(c3)NC(=O)C(C)S4)CC2)cc1 (configuration not stated),10,0,0,0
O=C(CCl)N(C/C=C/c1ccccc1)c1ccc2c(c1)OCCO2,71,0,38,0
CC(=O)N1N=C(c2ccccc2)CC1c1cccc([N+](=O)[O-])c1 (configuration not stated),0,0,0,0
SMILES,HTR5A ag ctr,OPRM1-OPRD1 inv,MOR-DOR ag,HTR5A inv ag
Cc1cccc2c1NC(=O)C2=O,0,41,0,0
COc1ccc(C(=O)Nc2ccccc2[N+](=O)[O-])cc1S(=O)(=O)N1CCOCC1,0,0,0,0
CC(C)(C)c1cc(=O)[nH]c(SCc2ccccc2Cl)n1,12,0,0,0
CCCNC(=O)c1ccc2c(=O)c(O)c(-c3ccsc3)[nH]c2c1,0,0,0,0
Cc1ccsc1C(=O)Nc1cc(C(C)(C)C)nn1-c1ccccc1,13.6,0,0,0
COC(=O)CN(c1cc(OC)ccc1OC)S(=O)(=O)c1ccc(OC)c(OC)c1,9.2,0,0,0
Clc1ccccc1/C=N/NC1=Nc2cccc3cccc1c23,11.9,0,0,0
CC(=O)n1cc(N(C(=O)CCl)c2ccccc2)c2ccccc21,56.7,0,65.2,0
Cc1cccc(N(C(=O)CNC(=O)c2ccco2)C(C(=O)NC2CCCCC2)c2cccnc2)c1 (configuration not stated),0,0,0,0
